# The entries come from a sample that favours the strongest signals as a whole.
# B1: PhypaEULS3 (Physcomitrella patens) (protein)
# chain: MLPVRLHCKADPNFNLAAVPGQGPVMVPFSPNDDFQVWYKDVTMSTRVKDETGSSAFSLINKATGQALRHAPEDLAQCLLADYDSNALDQTVLWTMSEDMGQGYCCIRLASQITRNLDVFRGDKKSGGVKEGSPVITFAWKKQDNQIWKMITAILEQKLISEEDLNSAVDHHHHHH
# Experiments:
# Experiment in all cases: glycan array binding signal (z-score within array); higher = stronger binding
# Conditions in all cases: glycan notation: IUPAC condensed, linker removed
# [1] = target: Fuc(a1-2)Gal(b1-4)GlcNAc(b1-3)Gal(b1-4)GlcNAc(b1-2)Man(a1-3)[Fuc(a1-2)Gal(b1-4)GlcNAc(b1-3)Gal(b1-4)GlcNAc(b1-2)Man(a1-6)]Man(b1-4)GlcNAc(b1-4)GlcNAc
# In short: (§1)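 Columns mapping to the same glycan were averaged after glycan names were converted to IUPAC-condensed notation. The data come from 3228 arrays in the Consortium for Functional Glycomics database, limited to those with an available protein sequence. Binding is reported as a within-array Z-score averaged across arrays of one protein sequence and across linkers.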
# [2] = target: Fuc(a1-2)Gal3S(b1-4)GlcNAc
# In short: as §1
# [3] = target: Fuc(a1-2)Gal6S(b1-3)GlcNAc6S
# In short: as §1
# [4] = target: Fuc(a1-2)[GalNAc(a1-3)]Gal(b1-3)GlcNAc(b1-6)GalNAc
# In short: as §1
# [5] = target: Fuc(a1-3)[Gal(b1-4)]GlcNAc(b1-6)[Gal(b1-3)GlcNAc(b1-3)]Gal(b1-4)Glc
# In short: as §1
# [6] = target: Fuc(a1-3)[Gal(b1-4)]GlcNAc6S
# In short: as §1
# [7] = target: Gal(a1-3)Gal(b1-3)GlcNAc(b1-6)GalNAc
# In short: as §1
# [8] = target: Gal(a1-3)Gal(b1-4)GlcNAc(b1-3)GalNAc
# In short: as §1
# Gal(b1-3)GlcNAc(b1-2)Man = target: Gal(b1-3)GlcNAc(b1-2)Man
# In short: as §1
# [9] = target: Gal(b1-3)GlcNAc(b1-6)Gal(b1-4)GlcNAc
# In short: as §1
# Gal(b1-3)GlcNAc6S = target: Gal(b1-3)GlcNAc6S
# In short: as §1
# [10] = target: Gal(b1-3)[Neu5Ac(a2-6)]GalNAc
# In short: as §1
# Gal(b1-4)Glc6S = target: Gal(b1-4)Glc6S
# In short: as §1
# Gal(b1-4)GlcNAc(b1-2)Man = target: Gal(b1-4)GlcNAc(b1-2)Man
# In short: as §1
# [11] = target: Gal(b1-4)GlcNAc(b1-2)[Gal(b1-4)GlcNAc(b1-6)]Man(a1-6)[GlcNAc(b1-4)][Gal(b1-4)GlcNAc(b1-2)Man(a1-3)]Man(b1-4)GlcNAc(b1-4)GlcNAc
# In short: as §1
# [12] = target: Gal(b1-4)GlcNAc(b1-3)Gal(b1-3)GalNAc
# In short: as §1
# [13] = target: Gal(b1-4)GlcNAc(b1-3)Gal(b1-4)GlcNAc(b1-3)Gal(b1-4)GlcNAc(b1-3)Gal(b1-4)GlcNAc(b1-2)Man(a1-3)[Gal(b1-4)GlcNAc(b1-3)Gal(b1-4)GlcNAc(b1-3)Gal(b1-4)GlcNAc(b1-3)Gal(b1-4)GlcNAc(b1-2)Man(a1-6)]Man(b1-4)GlcNAc(b1-4)[Fuc(a1-6)]GlcNAc
# In short: as §1
# [14] = target: Gal3S(b1-4)[Fuc(a1-3)]Glc6S
# In short: as §1
# [15] = target: Gal3S(b1-4)[Fuc(a1-3)]GlcNAc6S
# In short: as §1
# Gal4S6S(b1-4)GlcNAc = target: Gal4S6S(b1-4)GlcNAc
# In short: as §1
# Gal6S(b1-3)GlcNAc6S = target: Gal6S(b1-3)GlcNAc6S
# In short: as §1
# [16] = target: GalNAc3S(b1-4)[Fuc(a1-3)]GlcNAc
# In short: as §1
# GalNAc4S6S(b1-4)GlcNAc = target: GalNAc4S6S(b1-4)GlcNAc
# In short: as §1
# Glc(a1-4)Glc = target: Glc(a1-4)Glc
# In short: as §1
# Glc(b1-6)Glc = target: Glc(b1-6)Glc
# In short: as §1
# GlcA(b1-3)Gal = target: GlcA(b1-3)Gal
# In short: as §1
# [17] = target: GlcNAc(a1-4)Gal(b1-4)GalNAc
# In short: as §1
# [18] = target: GlcNAc6S(b1-3)Gal(b1-4)GlcNAc
# In short: as §1
# Kdn(a2-6)Gal(b1-4)GlcNAc = target: Kdn(a2-6)Gal(b1-4)GlcNAc
# In short: as §1
# [19] = target: Man(a1-2)Man(a1-2)Man(a1-6)[Man(a1-3)]Man
# In short: as §1
binder,measurement,setting,value
B1,glycan array binding signal (z-score),[1],0.946
same,glycan array binding signal (z-score),[2],-0.262
same,glycan array binding signal (z-score),[3],3.08
same,glycan array binding signal (z-score),[4],0.713
same,glycan array binding signal (z-score),[5],2.22
same,glycan array binding signal (z-score),[6],-0.239
same,glycan array binding signal (z-score),[7],0.611
same,glycan array binding signal (z-score),[8],3.21
same,glycan array binding signal (z-score),Gal(b1-3)GlcNAc(b1-2)Man,0.702
same,glycan array binding signal (z-score),[9],1.01
same,glycan array binding signal (z-score),Gal(b1-3)GlcNAc6S,1.42
same,glycan array binding signal (z-score),[10],-0.203
same,glycan array binding signal (z-score),Gal(b1-4)Glc6S,0.095
same,glycan array binding signal (z-score),Gal(b1-4)GlcNAc(b1-2)Man,1.11
same,glycan array binding signal (z-score),[11],-0.969
same,glycan array binding signal (z-score),[12],2.27
same,glycan array binding signal (z-score),[13],-0.557
same,glycan array binding signal (z-score),[14],0.258
same,glycan array binding signal (z-score),[15],2.66
same,glycan array binding signal (z-score),Gal4S6S(b1-4)GlcNAc,-0.245
same,glycan array binding signal (z-score),Gal6S(b1-3)GlcNAc6S,4.14
same,glycan array binding signal (z-score),[16],-0.804
same,glycan array binding signal (z-score),GalNAc4S6S(b1-4)GlcNAc,2.6
same,glycan array binding signal (z-score),Glc(a1-4)Glc,-0.811
same,glycan array binding signal (z-score),Glc(b1-6)Glc,-1.38
same,glycan array binding signal (z-score),GlcA(b1-3)Gal,-1.49
same,glycan array binding signal (z-score),[17],-1.15
same,glycan array binding signal (z-score),[18],1.26
same,glycan array binding signal (z-score),Kdn(a2-6)Gal(b1-4)GlcNAc,0.671
same,glycan array binding signal (z-score),[19],0.733

# From the supplement of paper PMC8728848
